Screens: PubChem BioAssay, National Center for Advancing Translational Sciences (NCATS)
The full list was thinned out, with hits kept by preference.
RE007 growth inh: less growth of the S. pombe RE007 Vpr strain. S. pombe RE007 Vpr strain, BacTiter-Glo ATP luminescence, 24 h. Potency, µM (series often up to 92.2 µM), without a hit: at the top dose activity change, negative = less growth, hits mostly inhibitors. 0.21% of 360,000 active; active = well fitted falling curve with a large enough effect; inconclusive = small, poorly fitted or top-dose-only effect; inactive = no such curve, though single readings can be large or run the other way; also: potency is read from the fitted curve at half-maximal effect; % is scaled to controls: 0 for no effect and ±100 for the full control effect; nearly all actives have a fitted effect of over 50% in size
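Fission yeast RE007 carrying one integrated HIV-1 vpr copy, seeded at OD 0.01 in PMG+AL medium with 23 nL pinned compound. Grown 24 h at 30 degrees; viability read by BacTiter-Glo luminescence after 5 min.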
Cycloheximide cs: counter-screen hit for Shiga toxin inhibitors, cycloheximide; cell reporter, cycloheximide protein synthesis inhibition counterscreen; max response, %; 12% of 300,000 active; AID 2314; in the data active = max response mostly above about 13%, no sharp cut-off; inactive = mostly below about 14%; also: read at 38.3 µM for the half of the compounds with a filed dose; 0% is about no effect
FBPA Giardia inh: Giardia lamblia aldolase inhibition. A8B2U2. purified Giardia FBPA. Potency, µM (titrated, usually from 59.6 µM), for inactives: top-dose activity, negative = inhibition, hits mostly inhibitors. 0.71% of 290,000 active; also: potency is read from the fitted curve at half-maximal effect; % is scaled to controls: 0 for no effect and ±100 for the full control effect; nearly all actives have a fitted effect of over 55% in size
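Giardia FBPA (40 nM reagent) was preincubated 10 min at RT with compound (up to 57.5 uM final), then substrate plus GAPDH/TPI/NAD/arsenate coupling system with diaphorase/resazurin was added; resorufin fluorescence (525/598 nm) was read after 20 min.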
TbPYK inhibitor: blocks Trypanosoma brucei pyruvate kinase. TbPYK enzyme, Kinase-Glo Plus ATP luminescence, 45 min. 0.12% of 410,000 active. Potency, µM (highest dose often 76.8 µM), inactives show at the top dose activity, negative = inhibition, most hits filed as inhibitors; also: potency is read from the fitted curve at half-maximal effect; % is scaled to controls: 0 for no effect and ±100 for the full control effect; nearly all actives have a fitted effect of over 50% in size
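Screened from lowest to highest concentration, compounds were pinned into TbPYK/substrate mixtures, and ADP (130 uM final) was added. Plates sat at room temperature for 45 min prior to Kinase-Glo Plus detection by luminescence.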
Shiga inhibitor: Shiga toxin inhibition. inhibition, % at 38.7 µM. 9.2% of 290,000 active. Vero cells, Shiga toxin protein synthesis inhibition reporter; in the data active = inhibition mostly above about 28%, no sharp cut-off; inactive = mostly below about 43%; also: 0% is about no effect
LmPK inh: inhibitors of Leishmania mexicana pyruvate kinase. purified LmPK, Kinase-Glo ATP luminescence, 1 h. Potency, µM (doses to about 57.5 µM), for inactives: top-dose activity change, negative = inhibition, usual class: inhibitors. Q27686. 0.37% of 290,000 active; also: potency is read from the fitted curve at half-maximal effect; % is scaled to controls: 0 for no effect and ±100 for the full control effect
Target sequence (Q27686 whole entry, looked up): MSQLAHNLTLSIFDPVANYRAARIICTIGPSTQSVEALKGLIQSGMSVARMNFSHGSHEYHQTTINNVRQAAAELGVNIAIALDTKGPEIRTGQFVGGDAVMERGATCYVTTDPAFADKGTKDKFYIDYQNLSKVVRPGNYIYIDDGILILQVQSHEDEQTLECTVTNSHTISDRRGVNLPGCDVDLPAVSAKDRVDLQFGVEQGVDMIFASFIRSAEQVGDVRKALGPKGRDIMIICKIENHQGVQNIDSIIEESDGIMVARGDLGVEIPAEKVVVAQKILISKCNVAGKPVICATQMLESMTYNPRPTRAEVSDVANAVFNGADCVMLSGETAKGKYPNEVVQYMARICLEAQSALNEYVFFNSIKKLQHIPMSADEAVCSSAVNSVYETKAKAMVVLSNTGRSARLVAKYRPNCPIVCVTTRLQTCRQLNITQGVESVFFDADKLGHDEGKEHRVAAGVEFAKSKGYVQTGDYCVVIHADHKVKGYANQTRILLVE
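0.1 nM LmPK, 0.5 mM PEP, 0.1 mM ADP; 50 mM imidazole pH 7.2, 7 mM MgCl2, 50 mM KCl; 1 h RT. Kinase-Glo luminescence readout, normalized to no-enzyme (full inhibition) and uninhibited wells.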
An asterisk follows results filed as active; ? = inconclusive; . = not tested or not shown; [ ] = dose if it differs, or a comment. Unless noted, calls follow the shape of the dose curve; as a rule, active = well fitted curve in the direction sought with a large enough effect; inconclusive = small, poorly fitted or top-dose-only effect, or another doubt; inactive = no such curve, though single readings can be large; an effect the other way counts as inactive or inconclusive.

SMILES	RE007 growth inh	Cycloheximide cs	FBPA Giardia inh	TbPYK inhibitor	Shiga inhibitor	LmPK inh
COc1ccccc1/C=C/C(=O)Nc1ccc2c(c1)CCC2	-7%	35*	-8%	-5%	34*	3%
Cc1ccc(NC(=O)c2nnn(CC(=O)Nc3ccc(C)c(Cl)c3)c2N)c(C)c1	.	.	.	4%	.	.
COc1ccccc1OCCCOc1c(Cl)cc(C)cc1Cl	2%	15*	-2%	-4%	21	-6%
CCOC(=O)N/N=C/C=C/c1ccccc1	2%	61*	-4%	6%	60*	-2%
COc1ccc2nc(NC(=O)CCc3cc(OC)c(OC)c(OC)c3)sc2c1	1%	8	-8%	3%	-16	5%
COC(=O)CCCCCCCCC(=O)Nc1nc2ccccc2s1	5%	-1	5%	-2%	14	5%
Cc1[nH]c2ccccc2c1C(=O)C(=O)N1CCCc2ccccc21	8%	50*	-30%	-3%	64*	-2%
COC(=O)N/N=C/c1ccc(-c2cc(Cl)cc(Cl)c2)o1	-25%	-6	1%	-4%	-3	-1%
CC(=O)Nc1nc(-c2ccc3ccccc3c2)cs1	3%	38*	9%	1%	87*	1%
Cc1nc2ccn(Cc3cccnc3)c(=O)c2cc1C(=O)N1CCN(c2ccc(F)cc2)CC1	.	.	.	3%	.	.
O=c1c(-c2ccc(F)cc2)coc2cc(O)ccc12	-28%	32*	0%	3%	114*	?
O=C(O)Cc1sc(Nc2cccc3ccccc23)nc1-c1ccc(Cl)cc1	26%	20*	-6%	1%	18	4%
CCOC(=O)c1cccc(-c2ccc(C=O)o2)c1	3%	47*	-5%	-12%	116*	0%
Cc1nc(-c2noc(-c3cccc(Cl)c3)n2)c(C(F)(F)F)o1	6%	5	0%	-7%	18	-10%
COc1ccc(C(=O)c2coc(-c3ccccc3C(=O)O)c2C(=O)O)cc1	-10%	5	15%	-6%	5	-3%
CC(C)Oc1ccccc1/C=N/Nc1ccccc1[N+](=O)[O-]	-4%	65*	1%	-8%	87*	-2%
Cc1ccc(NC(=O)c2c(O)c3ccccc3n(C)c2=O)nc1	-4%	29	12%	2%	31	-3%
COc1ccc(N=C2NN=C(c3ccc4c(c3)OCCO4)CS2)cc1	-3%	21*	-3%	-27%	6	3%
Cc1ccc(OCCOCCN2CCN(C)CC2)c([N+](=O)[O-])c1	9%	2	?	-12%	2	-12%
CCN1CCN(C(=O)c2c(-c3c(Cl)cccc3Cl)noc2C)CC1	-12%	-1	-11%	-7%	17	4%
Cc1cccc(CNc2ncncc2-c2ccc(C(=O)N(C)C)cc2)c1	.	.	8%	.	.	.
COc1cccc(NC(=O)CSc2ccccn2)c1	11%	62*	-2%	-22%	70*	-3%
O=C1NC(=S)/C(=C\c2ccc(-c3ccccc3Cl)o2)S1	12%	11	-3%	1%	31*	-1%
O=C1C=CC2=C3c4cc(O)c(O)cc4CC3(O)COC2=C1O (configuration not stated)	-15%	.	11µM*	?	.	.
CCN(CC)S(=O)(=O)c1ccc(N2CCN(CCOc3ccc(OC)cc3)CC2)nc1	0%	-3	-1%	-2%	23	-4%
SMILES	RE007 growth inh	Cycloheximide cs	FBPA Giardia inh	TbPYK inhibitor	Shiga inhibitor	LmPK inh
O=C(Nc1ccc(Cl)cc1)c1cccs1	?	60*	-10%	-2%	82*	-4%
c1ccc(CN=C2NN=C(c3cc4ccccc4o3)CS2)cc1	8%	26*	11%	0%	44*	-1%
COc1ccc(OCc2ccc(-c3nc(C#N)c(N4CCC(C(N)=O)CC4)o3)o2)cc1	.	.	.	2%	.	.
COc1ccc(C(=O)NNC2=NS(=O)(=O)c3ccccc32)cc1OC	11%	-3	-26%	3%	-6	1%
CC(=O)c1cccc(NC(=O)c2cc(-c3ccc(Cl)s3)nc3ccccc23)c1	.	.	.	0%	.	.
CC(=O)Nc1cc(C)nn1-c1nc2ccccc2s1	-21%	33*	2%	-17%	52*	5%
COc1ccc(Cl)cc1Nc1nc(N)nc(C(F)(F)F)n1	-4%	2	-4%	3%	13	0%
CCCC(=O)N/N=C1\CS(=O)(=O)N(C)c2ccsc21	5%	4	5%	5%	27	4%
COc1ccccc1CNc1nc(=S)[nH]c2cc(OC)c(OC)cc12	-3%	23*	4%	1%	48*	0%
COCCNC(=O)CSc1nnc2[nH]c(=O)cc(C)n12	.	.	.	-9%	.	.
O=C(Nc1ccccc1)Nc1nnc(-c2cccs2)s1	7%	29*	1%	2%	25	2%
CCCCCCSc1ncc(C#N)c(N)n1	-16%	29*	5%	-4%	37*	-2%
Oc1ccccc1/C=N/NC1=NCCCCC1	15%	34*	-11%	5%	95*	-8%
O=C(c1ccc2c(c1)OCO2)N1CCN(S(=O)(=O)c2ccc(Cl)cc2)CC1	-6%	6	4%	-17%	-4	8%
CCOc1ccc(S(=O)(=O)NC2=NCCCCC2)cc1	-1%	.	.	-7%	.	.
O=C1CCCCC1Sc1nnc(Nc2ccccc2)s1 (configuration not stated)	1%	38*	-15%	1%	99*	-1%
CS(=O)(=O)c1ccccc1-c1nc(-c2cccc(Cl)c2)no1	3%	9	-18%	5%	17	1%
N#Cc1nc(COc2ccccc2)oc1N1CCN(Cc2ccccc2)CC1	-8%	-1	-2%	-5%	-6	-1%
CC(C)CN(C(=O)CSc1nnnn1-c1ccccc1)c1c(N)n(CC(C)C)c(=O)[nH]c1=O	-12%	-4	-4%	-6%	-5	6%
O=C(NCCCN1CCN(c2ccccc2F)CC1)c1ccc2nc(Cc3ccccc3)oc2c1	.	.	.	-3%	.	.
COc1ccc2oc(=O)c(C(=O)Nc3ccccc3C)cc2c1	-9%	34*	4%	?	.	31%
